Results as given in PubChem BioAssay (EPA / NIEHS).
Active and inactive are the calls of the source. Rule for the calls: active = hit-call score of the fitted dose curve at least 0.9, where 1 is the maximum; inactive = score below 0.9.

assay: ATG_AP_2_CIS: Attagene CIS-FACTORIAL HepG2 Assay for human Activator Protein 2 (AP-2) (AID 2282932); conditions: HepG2 AP-2 cis-reporter, Attagene transcription factor profiling; actives raise or lower the signal
Method: ATG_CIS is a cell-based, multiplexed-readout assay that uses HepG2, a human liver cell line, with measurements taken at 24 hours after chemical dosing in a 24-well plate.ATG_AP_2_CIS is one of 52 assay component(s) measured or calculated from the ATG_CIS assay. It is designed to make measurements of mRNA induction, a form of inducible reporter, as detected with fluorescence intensity signals by Reverse transcription polymerase chain reaction (RT-PCR) and Capillary electrophoresis technology.Data from the assay component ATG_AP_2_CIS was analyzed into 1 assay endpoint. This assay endpoint, ATG_AP_2_CIS, was analyzed with bidirectional fitting relative to DMSO as the negative control and baseline of activity. Using a type of inducible reporter, measures of mRNA for gain or loss-of-signal activity can be used to understand the reporter gene at the transcription factor-level as they relate to the gene TFAP2A and TFAP2B and TFAP2D. Furthermore, this assay endpoint can be referred to as a primary readout, because this assay has produced multiple assay endpoints where this one serves a reporter gene function. To generalize the intended target to other relatable targets, this assay endpoint is annotated to the dna binding intended target family, where the subfamily is basic helix-turn-helix leucine zipper.
Human liver HepG2 cells are transiently transfected with multiple reporter transcription units (MRTUs) in 6-well plates using FuGene 6 reagent (Roche; 3 ml FuGene/1 mg DNA). The MRTU constructs are regulated by a cis-regulating element (promoter). […] A major difference between the CIS and TRANS system is that in CIS activities of endogenous TFs are measured, whereas the TRANS assay evaluates changes in activities of exogenous, chimeric NR-Gal4 proteins. […] At the end of 24 hour incubation, total RNA was isolated using TriZol reagent (Invitrogen). The isolated RNA is then reverse-transcribed using oligo(dT) primer and Mo-MLV reverse transcriptase (Invitrogen) with DNAse I (Ambion) treatment for 30 min. The one-tenth of the produced cDNA was amplified by PCR using Taq DNA polymerase (Invitrogen) and two reporter sequence-specific primers. The PCR products were fluorescently labeled by primer extension with 6-arboxyfluorescein (6-FAM) 5'-labeled reporter sequence-specific primer (2 min at 95 C, 20 s at 68 C and 10 min at 72 C) and these products were digested with 5U of HpaI (New England Biolabs) for 2h at 37 C. The fragments were purified using Qiaquick PCR columns (Qiagen), analyzed on an ABI 3130xL genetic analyzer (Applied Biosystems) with peak positions identified by using a set of X-rhodamine (ROX)-labeled MapMarker1000 molecular weight standards (BioVentures). The raw capillary electrophoresis data was processed using Attagraph software (Attagene).

Row | SMILES | outcome | AC50
1 | CC(C)COC(=O)CC(C(=O)OCC(C)C)S(=O)(=O)O (stereo not given) | inactive | –
2 | C=C(C)C1CC=C(C)CC1 (stereo not given) | inactive | –
3 | CC=C(C)C=CC=C(C)C | inactive | –
4 | CCCCC1CCC(=O)O1 (stereo not given) | inactive | –
5 | COC(=O)c1ccc(C(=O)OC)c(C(=O)OC)c1 | inactive | –
6 | O=C(OCCc1ccccc1)c1ccccc1 | inactive | –
7 | C=C(C)[C@@H]1CC=C(C)CC1 | inactive | –
8 | CCCCCCC=O | inactive | –
9 | CC1CCC(C(C)(C)S)C(=O)C1 (stereo not given) | inactive | –
10 | C[N+](C)(C)CCCNS(=O)(=O)C(F)(F)C(F)(F)C(F)(F)C(F)(F)C(F)(F)C(F)(F)C(F)(F)C(F)(F)F | inactive | –
11 | CCOc1ccc(NC(N)=O)cc1 | inactive | –
12 | CCOC(=O)c1ccccc1C | inactive | –
13 | N#Cc1ccc(C2CCCc3cncn32)cc1 (stereo not given) | inactive | –
14 | O=C(Cl)c1ccc(C(=O)Cl)cc1 | inactive | –
15 | CCCCC(C=O)CC (stereo not given) | inactive | –
16 | C=CCNCC=C | inactive | –
17 | Nc1nc(N)nc(-c2ccccc2)n1 | inactive | –
18 | COC(=O)c1ccccc1C | inactive | –
19 | CC(C)(c1ccccc1)c1ccc(Nc2ccc(C(C)(C)c3ccccc3)cc2)cc1 | inactive | –
20 | O=C(O)CCCC(=O)O | inactive | –

Row | SMILES | outcome | AC50
21 | O=C(O)c1cc(O)c2ccccc2c1O | inactive | –
22 | CC1CCC(=O)C1=O (stereo not given) | inactive | –
23 | CC1=CCC2CC1C2(C)C (stereo not given) | inactive | –
24 | COC(OC)(C(=O)c1ccccc1)c1ccccc1 | inactive | –
25 | CC(C)CCOCc1ccccc1 | inactive | –
26 | CCCCCCCCCCCC(C)=O | – | 153 µM (active)
27 | CCCCC(CC)COC(=O)/C=C/c1ccc(OC)cc1 (stereo not given) | inactive | –
28 | Cc1ccc2c(c1)CCCN2 | inactive | –
29 | Oc1ccc(-c2ccccc2)c(Cl)c1 | inactive | –
30 | C=CC(=O)OCCCCCCOC(=O)C=C | inactive | –
31 | CCCCCCO | inactive | –
32 | CCCC(C)C(=O)OCC (stereo not given) | inactive | –
33 | CCCCCCCC(=O)OCC | inactive | –
34 | O=C(O)C1CCC(C(=O)O)CC1 (stereo not given) | inactive | –
35 | CCOC(=O)OC(=O)OCC | inactive | –
36 | CC(=O)OCc1ccccc1 | inactive | –
37 | Nc1cccc(N)n1 | inactive | –
38 | CCCCOCCOC(=O)COc1ccc(Cl)cc1Cl | inactive | –
39 | C=CC(=O)OCCCCCCCCCC | inactive | –
40 | O=C(O)C(F)(F)C(F)(F)C(F)(F)C(F)(F)C(=O)O | inactive | –
